Experimental data from PubChem BioAssay.
Some of the results follow. Calls of active or inactive are those of the source.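 The calls were made as follows, unless noted: active = mean inhibition over 43.08%, the solvent-only control mean plus 3 SD; inactive = the rest.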

Tests used:
[1] = biological target: Nuclear receptor coactivator 3 (Homo sapiens) (UniProt Q9Y6Q9); experiment: SRC3 coactivator transcriptional activity inhibitors, confirmation, cell-based, luminescence, quadruplicate (AID 588792); settings: HEK293 GAL4-SRC3 luciferase reporter, at 3.6 µM, active compounds read high;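 also: 0% = DMSO treated cells and 100% = gossypol at 36 µM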
Nuclear receptor coactivator 3 (Homo sapiens), sequence (Q9Y6Q9 whole entry, looked up, the tested form may be a part): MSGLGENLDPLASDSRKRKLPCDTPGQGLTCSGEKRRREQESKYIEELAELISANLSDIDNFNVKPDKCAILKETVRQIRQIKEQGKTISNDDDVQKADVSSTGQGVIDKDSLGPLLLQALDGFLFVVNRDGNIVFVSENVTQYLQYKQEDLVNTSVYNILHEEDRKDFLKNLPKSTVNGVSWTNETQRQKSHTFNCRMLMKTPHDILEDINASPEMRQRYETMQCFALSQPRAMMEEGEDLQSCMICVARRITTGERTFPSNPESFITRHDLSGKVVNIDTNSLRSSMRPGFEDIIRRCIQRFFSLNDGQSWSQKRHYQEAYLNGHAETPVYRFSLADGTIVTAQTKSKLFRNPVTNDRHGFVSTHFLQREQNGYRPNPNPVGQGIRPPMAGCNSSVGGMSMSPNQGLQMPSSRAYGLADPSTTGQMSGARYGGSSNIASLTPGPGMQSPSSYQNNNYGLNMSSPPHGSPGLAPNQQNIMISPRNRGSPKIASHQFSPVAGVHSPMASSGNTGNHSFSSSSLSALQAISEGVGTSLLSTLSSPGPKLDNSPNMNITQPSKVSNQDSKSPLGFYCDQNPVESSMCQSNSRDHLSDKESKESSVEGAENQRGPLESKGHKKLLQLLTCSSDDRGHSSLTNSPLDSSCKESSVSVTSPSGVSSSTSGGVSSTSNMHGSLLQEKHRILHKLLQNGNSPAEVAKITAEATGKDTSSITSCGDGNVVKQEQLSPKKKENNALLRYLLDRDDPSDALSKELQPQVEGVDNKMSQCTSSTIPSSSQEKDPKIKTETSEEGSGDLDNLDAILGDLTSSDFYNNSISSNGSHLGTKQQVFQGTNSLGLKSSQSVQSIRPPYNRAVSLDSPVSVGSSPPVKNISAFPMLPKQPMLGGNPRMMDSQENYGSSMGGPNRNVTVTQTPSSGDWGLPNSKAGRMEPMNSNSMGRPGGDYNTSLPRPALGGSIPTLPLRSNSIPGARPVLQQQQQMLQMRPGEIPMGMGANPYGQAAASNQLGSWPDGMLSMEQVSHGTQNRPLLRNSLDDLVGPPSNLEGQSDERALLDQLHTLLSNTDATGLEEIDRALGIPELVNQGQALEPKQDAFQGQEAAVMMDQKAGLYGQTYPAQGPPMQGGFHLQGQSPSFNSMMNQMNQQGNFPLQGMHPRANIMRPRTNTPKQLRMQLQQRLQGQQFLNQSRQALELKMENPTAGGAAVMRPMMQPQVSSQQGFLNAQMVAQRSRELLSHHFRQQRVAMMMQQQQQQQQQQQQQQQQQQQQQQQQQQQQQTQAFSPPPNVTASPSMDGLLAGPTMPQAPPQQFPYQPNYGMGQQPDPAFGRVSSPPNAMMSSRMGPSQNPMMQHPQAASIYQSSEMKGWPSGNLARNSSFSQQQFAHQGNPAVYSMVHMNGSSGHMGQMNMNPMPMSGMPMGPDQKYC

[2] = tested on: transactivating tegument protein VP16 (Human herpesvirus 1), Gal4-VP16 luciferase reporter; experiment: VP16 transactivation inhibitors, counter-screen for SRC3 inhibitor project, cell-based, luminescence, high throughput (AID 588794; in the data active = inhibition above about 30%); settings: mammalian cells, VP16-driven luciferase reporter luminescence; at 3.6 µM; active compounds read high
[3] = biological target: Nuclear receptor coactivator 1 (Homo sapiens) (UniProt Q15788); experiment: SRC1 coactivator transcriptional activity inhibitors, confirmation, cell-based, luminescence, quadruplicate (AID 588820;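 active = mean inhibition above 46.68%, the untreated control wells mean plus 3 SD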;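 also: 0% = DMSO wells and 100% = gossypol 36 µM treated wells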); settings: HEK293 GAL4-SRC1 luciferase reporter, at 3.6 µM, active compounds read high
Nuclear receptor coactivator 1 (Homo sapiens), sequence (Q15788 whole entry, looked up, the tested form may be a part): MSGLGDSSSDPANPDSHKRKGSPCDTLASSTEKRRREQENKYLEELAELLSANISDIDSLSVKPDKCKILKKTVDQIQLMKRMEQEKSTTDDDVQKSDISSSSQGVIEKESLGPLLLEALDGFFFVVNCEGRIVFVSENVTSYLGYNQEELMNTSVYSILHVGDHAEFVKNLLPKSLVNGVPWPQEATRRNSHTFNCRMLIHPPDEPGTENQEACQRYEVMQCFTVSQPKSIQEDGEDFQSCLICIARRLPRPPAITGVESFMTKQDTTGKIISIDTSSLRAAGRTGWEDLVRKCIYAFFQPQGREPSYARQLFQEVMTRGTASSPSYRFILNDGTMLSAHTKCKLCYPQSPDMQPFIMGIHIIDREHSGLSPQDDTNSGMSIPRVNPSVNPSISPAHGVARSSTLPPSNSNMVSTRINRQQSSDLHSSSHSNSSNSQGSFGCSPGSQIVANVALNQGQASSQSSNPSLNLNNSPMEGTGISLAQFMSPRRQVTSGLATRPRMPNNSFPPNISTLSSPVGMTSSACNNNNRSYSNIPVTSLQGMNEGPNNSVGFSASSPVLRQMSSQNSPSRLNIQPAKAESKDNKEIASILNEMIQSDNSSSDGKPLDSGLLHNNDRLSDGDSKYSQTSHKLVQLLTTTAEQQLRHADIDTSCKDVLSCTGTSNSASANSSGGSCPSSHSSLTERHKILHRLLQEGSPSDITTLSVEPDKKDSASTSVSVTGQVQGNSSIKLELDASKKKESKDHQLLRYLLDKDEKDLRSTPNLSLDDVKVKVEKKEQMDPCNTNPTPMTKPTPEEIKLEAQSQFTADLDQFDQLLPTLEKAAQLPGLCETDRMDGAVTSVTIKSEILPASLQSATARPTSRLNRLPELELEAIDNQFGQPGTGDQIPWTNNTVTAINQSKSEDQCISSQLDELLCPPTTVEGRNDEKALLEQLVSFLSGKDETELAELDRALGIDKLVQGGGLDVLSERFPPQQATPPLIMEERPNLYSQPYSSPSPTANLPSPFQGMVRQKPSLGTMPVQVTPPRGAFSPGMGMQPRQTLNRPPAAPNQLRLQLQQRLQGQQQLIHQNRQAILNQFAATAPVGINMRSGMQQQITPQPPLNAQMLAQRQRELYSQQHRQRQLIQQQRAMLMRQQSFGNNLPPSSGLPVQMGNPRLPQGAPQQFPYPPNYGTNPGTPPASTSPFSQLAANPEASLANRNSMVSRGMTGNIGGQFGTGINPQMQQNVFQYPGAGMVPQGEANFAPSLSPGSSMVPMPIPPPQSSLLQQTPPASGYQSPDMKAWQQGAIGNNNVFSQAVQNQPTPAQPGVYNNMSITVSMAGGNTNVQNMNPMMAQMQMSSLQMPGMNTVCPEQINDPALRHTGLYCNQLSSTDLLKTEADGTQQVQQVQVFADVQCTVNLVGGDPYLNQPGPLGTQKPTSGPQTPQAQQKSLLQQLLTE

[4] = VP16 transactivation inhibitors, counter-screen for SRC1 inhibitor project, cell-based, luminescence, high throughput (AID 588824; in the data active = inhibition above about 25%); settings: cell-based VP16 transactivation luciferase luminescence; at 3.6 µM; active compounds read high
[5] = StAR promoter reporter inhibitors, counter-screen for LRH-1 inverse agonist project, cell-based, luminescence, high throughput (AID 651611; in the data active = inhibition above about 28%); settings: StAR promoter luciferase reporter counterscreen, at 3.6 µM, active compounds read high
[6] = biological target: Nuclear receptor subfamily 5 group A member 2 (Homo sapiens) (UniProt O00482); experiment: LRH-1 (NR5A2) inverse agonists, retest, confirmation, cell-based, luminescence (AID 651613; in the data active = inhibition above about 42%;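 also: HEK293T cells co-transfected with LRH-1 and StAR promoter luciferase reporter; 0% = vehicle wells and 100% = parental cells lacking receptor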); settings: cell-based LRH-1 luciferase reporter, inverse agonism; at 3.6 µM; active compounds read high
Nuclear receptor subfamily 5 group A member 2 (Homo sapiens), sequence (O00482 whole entry, looked up): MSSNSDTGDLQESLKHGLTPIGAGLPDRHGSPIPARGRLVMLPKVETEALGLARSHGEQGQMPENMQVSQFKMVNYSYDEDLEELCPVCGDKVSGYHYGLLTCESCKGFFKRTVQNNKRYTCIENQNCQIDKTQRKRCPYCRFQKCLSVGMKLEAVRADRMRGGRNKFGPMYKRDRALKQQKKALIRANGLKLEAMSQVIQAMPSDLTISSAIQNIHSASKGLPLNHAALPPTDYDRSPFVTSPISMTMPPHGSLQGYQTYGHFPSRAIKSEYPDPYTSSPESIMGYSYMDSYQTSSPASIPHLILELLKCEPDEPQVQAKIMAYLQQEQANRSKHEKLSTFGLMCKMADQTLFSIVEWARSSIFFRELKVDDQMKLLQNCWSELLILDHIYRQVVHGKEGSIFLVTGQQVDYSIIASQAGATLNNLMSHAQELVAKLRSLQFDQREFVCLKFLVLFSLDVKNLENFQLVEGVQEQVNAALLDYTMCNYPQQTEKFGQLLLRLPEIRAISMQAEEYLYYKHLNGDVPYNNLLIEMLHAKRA

[7] = biological target: Steroidogenic factor 1 (Homo sapiens) (UniProt Q13285); experiment: SF1 (NR5A1) inverse agonists, counter-screen for LRH-1 inverse agonist project, cell-based, luminescence, high throughput (AID 651614; in the data active = inhibition above about 44%;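 also: cells cotransfected with StAR promoter reporter and SF1 expression vector; 0% = vehicle on cells with receptor and 100% = vehicle on cells lacking receptor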); settings: cell-based SF1 luciferase reporter, at 3.6 µM, active compounds read high
[8] = VP16 transactivation reporter inhibitors, counter-screen for LRH-1 inverse agonist project, cell-based, luminescence, high throughput (AID 651615; in the data active = inhibition above about 33%); settings: Gal4-VP16 luciferase reporter cells, at 3.6 µM, active compounds read high
[9] = biological target: Photoreceptor-specific nuclear receptor (Homo sapiens) (UniProt Q9Y5X4); experiment: NR2E3 agonist confirmation in cells, cell-based, luminescence, CHO-S two-hybrid (AID 624378;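 active = average inhibition above a cutoff equal to the mean inhibition of all tested compounds plus one SD, cut at about 70% in these data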;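 also: 0% = DMSO in NR2E3 cells and 100% = DMSO in cells lacking NR2E3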); settings: CHO-S mammalian two-hybrid NR2E3-NCOR, luciferase luminescence; at 3.98 µM; active compounds read high
[10] = GAL4-VP16 reporter modulators, confirmation, counter-screen for NR2E3 agonist project, cell-based, luminescence, CHO-S, high throughput (AID 624379;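 active = mean inhibition above a cutoff equal to the average over all tested compounds plus one standard deviation, cut at about 70% in these data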;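 also: 0% = DMSO with VP16-transfected cells and 100% = DMSO with cells lacking VP16; higher means less reporter light so more repression of VP16 activity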); settings: CHO-S GAL4-VP16 luciferase reporter, at 3.98 µM, active compounds read high
[11] = tested on: transactivating tegument protein VP16 (Human herpesvirus 1); experiment: VP16 transactivation reporter inhibitors, counter-screen for SRC2 inhibitor project, cell-based, luminescence, single concentration (AID 652007; in the data active = inhibition above about 36%); settings: cell-based VP16 transactivation luciferase reporter, at 8.9 µM, active compounds read high
[12] = biological target: Nuclear receptor coactivator 2 (Homo sapiens) (UniProt Q15596); experiment: SRC2 coactivator transcriptional activity inhibitors, confirmation, cell-based, luminescence, HEK293, triplicate (AID 652008;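 active = mean inhibition above 46.5%, the solvent-only control mean plus 3 SD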;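 also: 0% = DMSO-treated cells and 100% = Gossypol at 36 µM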); settings: HEK293 GAL4-SRC2 luciferase reporter, at 8.9 µM, active compounds read high
Nuclear receptor coactivator 2 (Homo sapiens), sequence (Q15596 whole entry, looked up, the tested form may be a part): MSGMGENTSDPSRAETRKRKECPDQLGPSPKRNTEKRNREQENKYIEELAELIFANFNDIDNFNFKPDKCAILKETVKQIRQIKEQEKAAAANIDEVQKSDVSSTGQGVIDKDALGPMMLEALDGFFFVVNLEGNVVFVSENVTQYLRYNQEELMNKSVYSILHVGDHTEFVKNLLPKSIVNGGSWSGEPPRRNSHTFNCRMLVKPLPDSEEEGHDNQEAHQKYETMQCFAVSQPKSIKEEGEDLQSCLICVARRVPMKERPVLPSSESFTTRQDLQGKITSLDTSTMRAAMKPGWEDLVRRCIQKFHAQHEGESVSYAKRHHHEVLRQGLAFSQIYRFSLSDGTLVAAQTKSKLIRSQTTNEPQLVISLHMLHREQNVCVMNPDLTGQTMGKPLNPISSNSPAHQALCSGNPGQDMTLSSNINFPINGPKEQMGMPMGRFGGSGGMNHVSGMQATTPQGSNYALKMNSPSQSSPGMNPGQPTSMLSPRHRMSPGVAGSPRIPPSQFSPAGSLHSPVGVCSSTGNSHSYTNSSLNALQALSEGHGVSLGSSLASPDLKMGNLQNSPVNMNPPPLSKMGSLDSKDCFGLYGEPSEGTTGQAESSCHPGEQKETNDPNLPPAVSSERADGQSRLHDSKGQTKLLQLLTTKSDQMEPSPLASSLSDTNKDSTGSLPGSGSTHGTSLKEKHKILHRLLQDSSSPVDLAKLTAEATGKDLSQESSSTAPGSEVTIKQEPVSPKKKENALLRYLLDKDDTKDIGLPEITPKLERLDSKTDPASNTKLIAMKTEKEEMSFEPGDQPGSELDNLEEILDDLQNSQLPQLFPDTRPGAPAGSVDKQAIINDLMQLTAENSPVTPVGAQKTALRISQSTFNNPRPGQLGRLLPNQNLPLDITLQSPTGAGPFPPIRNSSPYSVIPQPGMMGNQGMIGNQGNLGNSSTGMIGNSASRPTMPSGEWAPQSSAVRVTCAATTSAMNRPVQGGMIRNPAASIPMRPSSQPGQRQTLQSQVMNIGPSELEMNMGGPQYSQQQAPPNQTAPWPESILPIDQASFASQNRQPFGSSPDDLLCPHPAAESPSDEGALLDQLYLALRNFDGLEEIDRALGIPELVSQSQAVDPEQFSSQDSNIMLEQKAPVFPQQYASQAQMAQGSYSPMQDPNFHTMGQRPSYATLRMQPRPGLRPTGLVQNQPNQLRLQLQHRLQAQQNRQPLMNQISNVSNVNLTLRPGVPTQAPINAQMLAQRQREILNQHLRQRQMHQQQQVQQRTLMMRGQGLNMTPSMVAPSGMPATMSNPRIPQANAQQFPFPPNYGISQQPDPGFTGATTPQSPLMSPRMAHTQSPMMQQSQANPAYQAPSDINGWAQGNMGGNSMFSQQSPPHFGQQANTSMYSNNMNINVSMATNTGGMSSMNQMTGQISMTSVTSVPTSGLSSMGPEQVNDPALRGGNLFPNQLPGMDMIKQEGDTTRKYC

[13] = Gal4-VP16 luciferase reporter inhibitors, counter-screen for COUP-TFII antagonist project, cell-based, luminescence, HEK293 (AID 687007; in the data active = inhibition above about 13%); settings: at 8.5 µM, active compounds read high
[14] = biological target: COUP transcription factor 2 (Homo sapiens) (UniProt P24468); experiment: NR2F2 transcriptional activity inhibitors, confirmation, cell-based, luciferase reporter, HEK293, triplicate (AID 687008;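 active = mean inhibition over three repeats above a set limit taken from the earlier primary screen, cut at about 38% in these data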;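 also: 100% = cells given the luciferase reporter alone without the COUP-TF2 vector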); settings: HEK293 NGFI-A luciferase reporter, luminescence; at 8.5 µM; active compounds read high

Measured: inhibition

Cc1cccc(C)c1-n1nnnc1C(CCc1ccccc1)N1CCC(n2c(=O)[nH]c3ccccc32)CC1 (centres undefined)
inactive: [1] 40.6% | [3] 20.7%
active: [2] 49.2% | [4] 51.8%

O=c1[nH]c2ccccc2n1C1CCN(C(c2ccccc2OC(F)(F)F)c2nnnn2Cc2ccccc2)CC1 (centres undefined)
inactive: [1] -2.46% | [2] 2.54% | [3] -29% | [4] 0.5%

C=CCn1c(O)c(C(C)=NCc2cc(OC)cc(OC)c2)c(=O)[nH]c1=O
inactive: [2] 28.2% | [3] 43% | [4] 24.5%
active: [1] 49.6% | [5] 42.4% | [6] 66.4% | [7] 57.7% | [8] 43.6%

CCC(C)(O)C(=O)OC1C(=O)OC2CC3C(C)=CC(=O)C(O)C3(C)C3C4(O)OCC23C1C(C)C4O (centres undefined)
active: [1] 97.1% | [2] 96.7% | [3] 94.3% | [4] 96.4% | [9] 98.7% | [10] 86.9% | [5] 96.1% | [6] 109% | [7] 97.6% | [8] 96.8% | [11] 80.7% | [12] 74.8% | [13] 31.2% | [14] 90.8%

Clc1ccc(C[n+]2c(-c3ccccc3)cc(-c3ccccc3)cc2-c2ccccc2)cc1
active: [1] 83.5% | [2] 66% | [3] 53.1% | [4] 73.6% | [5] 70.8% | [6] 110% | [7] 89.8% | [8] 94%

CC1CC(C)(O)CC(C(O)CC2CC(=O)NC(=O)C2)C1=O (centres undefined)
active: [1] 96.7% | [2] 95.7% | [3] 89.7% | [4] 94.9% | [5] 96.2% | [6] 110% | [7] 98.5% | [8] 98.1%

CN(C)c1ccc(/C=C/C=C/c2sc3ccccc3[n+]2C)cc1
active: [2] 38.5% | [4] 30.4% | [5] 35.2% | [6] 54.1% | [7] 63% | [8] 56.9%
inactive: [1] 22.8% | [3] 27.4%

CC(=O)OC1CC(OC2C(O)CC(OC3C(O)CC(OC4CCC5(C)C(CCC6C5CC(O)C5(C)C(C7=CC(=O)OC7)CCC65O)C4)OC3C)OC2C)OC(C)C1OC1OC(CO)C(O)C(O)C1O (centres undefined)
inactive: [12] 28.8%
active: [1] 97.8% | [2] 88.9% | [3] 73.8% | [4] 86.5% | [5] 95% | [6] 109% | [7] 97.9% | [8] 89.4% | [11] 64.3%

C[C@@H]1O[C@@H](O[C@@H]2C=C3CCC4C(CC[C@]5(C)[C@@H](c6ccc(=O)oc6)CC[C@]45O)[C@@]3(C)CC2)[C@H](O)[C@H](O)[C@H]1O (some centres undefined)
active: [1] 97.5% | [2] 90.9% | [3] 84.9% | [4] 89.9% | [5] 97% | [6] 110% | [7] 98.9% | [8] 96.5% | [11] 74.1% | [12] 60.1%

CC12CCC(O)CC1CCC1C2CCC2(C)C(C3=CC(=O)OC3)CCC12O (centres undefined)
inactive: [12] 23.6%
active: [1] 97.6% | [2] 87.9% | [3] 70.6% | [4] 87.4% | [5] 95.7% | [6] 110% | [7] 98.2% | [8] 89% | [11] 58.5%

C[C@@H]1O[C@@H](O[C@H]2C[C@@H](O)[C@]3(CO)[C@@H]4C(CC[C@]3(O)C2)[C@@]2(O)CC[C@H](C3COC(=O)C3)[C@@]2(C)C[C@H]4O)[C@H](O)[C@H](O)[C@H]1O (some centres undefined)
active: [1] 87.8% | [2] 47.1% | [4] 54.1% | [5] 92% | [6] 100% | [7] 85.2% | [8] 56.4%
inactive: [3] 5.8%

CC1C(OC(=O)CCC(=O)NC(C)(C)CO)O[C@H]2OC3(C)CC[C@H]4[C@H](C)CCC1C24OO3 (some centres undefined)
active: [1] 55.9% | [2] 79.9% | [3] 51.9% | [4] 81.2% | [5] 76.2% | [6] 101% | [7] 91% | [8] 84%

CC(=O)OC1C(=O)OCC23CCC4(C)OC4C2OC2CC(OC(=O)C=CC=CC(=O)OCCC1C)C3(C)C21CO1 (centres undefined)
active: [1] 98.1% | [2] 96.5% | [3] 96.7% | [4] 96.3% | [5] 96.8% | [6] 110% | [7] 98.6% | [8] 95.3%

CCOc1ccc(-c2cc(C)[n+](CCc3ccc(OC)c(OC)c3)c(-c3ccc(OCC)cc3)c2)cc1
active: [1] 53.6% | [2] 69.7% | [3] 60% | [4] 73.4% | [5] 70% | [6] 104% | [7] 92.3% | [8] 85.4%

CC(=O)OC1CC2OC3C=C(C)CCC3(C)C1(C)C21CO1 (centres undefined)
active: [1] 98.2% | [2] 95.5% | [3] 94.2% | [4] 95.1% | [5] 95.2% | [6] 111% | [7] 98% | [8] 96.8% | [11] 82.5% | [12] 76.1%

CN1CCN(c2ccc([N+](=O)[O-])c3no[n+]([O-])c23)CC1
active: [1] 98.6% | [2] 96.4% | [3] 93.7% | [4] 96% | [5] 97% | [6] 111% | [7] 98.9% | [8] 97.9%

COc1ccc(-[n+]2c(-c3ccccc3)cc(-c3ccc(C)cc3)cc2-c2ccccc2)cc1
active: [1] 85.5% | [2] 87.3% | [3] 71.9% | [4] 88.3% | [5] 82.7% | [6] 111% | [7] 96.9% | [8] 98.2%

COc1ccc(C[C@H]2NC[C@H](O)[C@H]2OC(C)=O)cc1
active: [1] 98.9% | [2] 97.4% | [3] 96% | [4] 96.7% | [5] 94.4% | [6] 110% | [7] 97.7% | [8] 95.9% | [11] 79.2% | [12] 78.6%

O=c1[nH]c2ccccc2n1C1CCN(C(c2ccccc2OC(F)(F)F)c2nnnn2-c2ccc3c(c2)OCCO3)CC1 (centres undefined)
active: [5] 61.8% | [7] 43.7% | [8] 39.8%
inactive: [1] 27.6% | [2] -1.84% | [3] -23.1% | [4] -0.24% | [6] 37.3%

CC(N)C(=O)NC1C2C(=C(O)CC(O)C2O)C(=O)OC1(C)C(Cl)Cl (centres undefined)
active: [1] 98.8% | [2] 96.8% | [3] 88.6% | [4] 96.8% | [5] 96.4% | [6] 110% | [7] 98.5% | [8] 98.3% | [11] 77.2% | [12] 74.3%

O=[N+]([O-])c1ccc(N2CCOCC2)c2c1no[n+]2[O-]
inactive: [3] 23%
active: [1] 82.4% | [2] 62.9% | [4] 62.2% | [5] 94.1% | [6] 101% | [7] 92.6% | [8] 70.7%

O=c1[nH]c2ccccc2n1C1CCN(C(c2cccc3ccccc23)c2nnnn2Cc2ccccc2)CC1 (centres undefined)
inactive: [1] 13.1% | [2] 8.16% | [3] -24.4% | [4] -4.89% | [6] 18.9% | [7] 28.4% | [8] 9.13%
active: [5] 53.6%

Nc1ncnc2c1ccn2[C@@H]1O[C@H](CO)[C@@H](O)[C@H]1O
active: [1] 93.6% | [2] 89.5% | [3] 53.4% | [4] 86.8% | [5] 90.9% | [6] 107% | [7] 94.2% | [8] 93.6% | [11] 55.5% | [12] 58.3%

C[C@H]1[C@@H](OS(=O)(=O)O)C[C@@H]2C[C@H]([C@@H](O)c3cc(=O)[nH]c(=O)[nH]3)NC3=NC[C@H]1N32
active: [1] 88.3% | [2] 71% | [3] 58% | [4] 70.5% | [5] 92.3% | [6] 107% | [7] 95.2% | [8] 76.8%

CCC(C)NC(=O)CCC(=O)OC1O[C@H]2OC3(C)CC[C@H]4[C@H](C)CCC(C1C)C24OO3 (some centres undefined)
active: [1] 63.7% | [2] 83.6% | [3] 47.4% | [4] 82% | [5] 75% | [6] 102% | [7] 91.8% | [8] 84.7%

CC[C@@H](O)C[C@H]1CCC[C@@]2(C[C@@H]3OC(=O)/C=C/[C@@](C)(O)[C@@H](O)[C@H](C)[C@@H](O)[C@H](OC4CCC(N(C)C)C(C)O4)[C@@H](O)[C@](C)(O)CCCCC/C=C/[C@@H]4CC(C)(C)O[C@@]4(O)C[C@H](O2)[C@H]3C)O1 (some centres undefined)
active: [1] 76.5% | [2] 85.9% | [3] 62.5% | [4] 85% | [5] 79.8% | [6] 105% | [7] 94% | [8] 87.9%

COc1cc2cc(C(=O)N3CC(COS(C)(=O)=O)c4ccc(O)cc43)[nH]c2c(OC)c1OC (centres undefined)
active: [1] 97.5% | [2] 96.2% | [3] 96% | [4] 95.7% | [5] 98% | [6] 111% | [7] 99.2% | [8] 98.2%

CC(C)CC(NC(=O)CCCNC(=O)CCC(=O)OC1O[C@H]2OC3(C)CC[C@H]4[C@H](C)CCC(C1C)C24OO3)C(=O)O (some centres undefined)
active: [1] 54.4% | [2] 77.2% | [3] 53.3% | [4] 76.9% | [5] 72.2% | [6] 101% | [7] 91% | [8] 86.4%

Cc1ccc(-c2cc(-c3ccc(C)cc3)[n+](-c3ccccc3)c(-c3ccc(C)cc3)c2)cc1
active: [1] 79.8% | [2] 82.6% | [3] 48.3% | [4] 80.6% | [5] 84.5% | [6] 111% | [7] 94.8% | [8] 95%

COc1ccc(-n2nnnc2C(c2cc3ccccc3o2)N2CCC(n3c(=O)[nH]c4ccccc43)CC2)cc1 (centres undefined)
inactive: [1] -5.69% | [2] 5.58% | [3] 0.21% | [4] 6.66% | [6] 36.4% | [12] 22.9%
active: [5] 39.6% | [7] 45.7% | [8] 35.3% | [11] 49.7%
